# Test results as given in PubChem BioAssay (NCI).
# Where “and” joins values, the source holds several entries; their conditions need not be identical. Equal values may be shown once. This is part of a sample that, as a whole, favours compounds with a hit. Of some 83,000 tested, about 20% had one in any assay.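 Values shown are percent growth following 48 h exposure of cells in 96-well plates to a single concentration of compound; below 10 was considered active.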 Unmarked numbers belong to inactive results. Calls of active or inactive are those of the source.
# What was measured:
# Test in all cases: NCI-60 one-dose screen, 48 h (100 = growth as untreated, 0 = no growth, -100 = all killed)
# Conditions in all cases: 10 µM unless noted
# [1] = tested on: NCI-H23 lung
# [2] = tested on: NCI-H226 lung
# [3] = tested on: HOP-62 NSCLC
# [4] = tested on: NCI-H460 lung
# [5] = tested on: HOP-92 NSCLC
# [6] = tested on: NCI-H522 lung
# [7] = tested on: A549/ATCC NSCLC
# [8] = tested on: 786-0 renal
# [9] = tested on: COLO 205 colon
# [10] = tested on: NCI-H322M lung
SMILES,growth [1],growth [2],growth [3],growth [4],growth [5],growth [6],growth [7],growth [8],growth [9],growth [10]
CCc1cc2c(cc1Cl)nc1c(=O)[nH]c(=O)nc-1n2CCOCC(C)(C)C,72.1%,41.2%,104%,56.4%,110%,70.5%,75.5%,81.1%,58.2%,–
CC1=Cc2ccccc2OC12C=Cc1ccccc1O2 (stereo not given),86.5%,91.7%,89.5%,104%,98.6%,97.2%,104%,105%,110%,–
COC(=O)CCSC1=C(C)C(=O)c2ccccc2C1=O,71.3%,86.7%,107%,101%,88.6%,62.4%,106%,103%,120%,–
CC(Nc1ncnc2ccc(-c3cnc(N)nc3)cc12)c1ccccc1 (stereo not given),50.3%,20.6%,31.2%,35.1%,-0.545% (active),11.9%,32.7%,23.7%,49.6%,–
CCCCSC1=C(Cl)CN(c2ccccc2)C1=O,102%,102%,111%,104%,95.7%,-9.23% (active),104%,108%,125%,–
COc1ccc(C(=O)c2c(N)c(C#N)cn2-c2ccc(Cl)cc2Cl)cc1,93.3%,97.2%,99.7%,100%,101%,90.3%,93.4%,103%,109%,–
O=C(CCCCCCN1CC(=O)N2[C@@H](c3cccs3)c3[nH]c4ccccc4c3C[C@H]2C1=O)NO,94.1%,107%,91.2%,77.2%,69%,44.7%,98.9%,103%,93.1%,–
C#CCOc1ccc(-c2csc(NC(=O)C=C)n2)cc1NS(=O)(=O)c1cccc2c(N(C)C)cccc12,56.4%,33.1%,93.2%,81.2%,0.234% (active),29.9%,65.4%,8.71% (active),67.6%,–
C=CCSC1=NC2C(N(CC)C(=O)N2CC)N1/N=C/C=C/c1ccccc1OC (stereo not given),84%,78.3%,80.7%,84.3%,–,57.2%,69.8%,98.5%,83.1%,102%
C/C(=C(/C)C1CC1CCNC1CCC(NC(=O)OC(C)(C)C)CC1)c1ccccc1 (stereo not given),70.8%,80.1%,84.4%,57.6%,54.8%,68.6%,73.4%,65.6%,-56% (active),–
C[C@@H]1OCC2(CCN(c3cnc(C(=O)Nc4cc(F)cc5cccnc45)cn3)CC2)[C@@H]1N,82.2%,78.6%,83.8%,93.5%,45.7%,34.8%,82.2%,71.3%,9.27% (active),–
Brc1cc(-c2cc(-c3ccc4c(c3)OC=CO4)[nH]n2)cs1,79.3%,92%,84.7%,97.8%,101%,81.3%,93.9%,106%,–,–
COc1cc(-c2nc(-c3ccccc3)[nH]c2-c2ccnc(NCCCNS(=O)(=O)c3ccc(C(F)(F)F)cc3)n2)ccc1Cl,30.8% and 57%,36.2% and 51.7%,88.3% and 55.4%,14.3% and 26.7%,41.3% and 49.4%,60.6% and 26.8%,31% and 29.3%,33.3% and 35.6%,48.8% and 11.1%,–
COc1cccc2c1[C@H](OC)[C@]13O[C@@]1(C2=O)[C@H](O)[C@H](C)[C@@](O)(C(=O)[C@@H]1O[C@H]1C)[C@@H]3O,-63.9% (active),-54.4% (active),-26% (active),-33.2% (active),-16.8% (active),-31.9% (active),-16.7% (active),-16.9% (active),-44.9% (active),–
